Over roughly 33,000 sequences, “E-score (-0.5 to 0.5)” has its median near -0.021; the highest 2% begin near 0.32. The entries come from a sample that favours the highest values as a whole.
Molecular target: T1, Zap1 (UniProt P47043)
T1 sequence: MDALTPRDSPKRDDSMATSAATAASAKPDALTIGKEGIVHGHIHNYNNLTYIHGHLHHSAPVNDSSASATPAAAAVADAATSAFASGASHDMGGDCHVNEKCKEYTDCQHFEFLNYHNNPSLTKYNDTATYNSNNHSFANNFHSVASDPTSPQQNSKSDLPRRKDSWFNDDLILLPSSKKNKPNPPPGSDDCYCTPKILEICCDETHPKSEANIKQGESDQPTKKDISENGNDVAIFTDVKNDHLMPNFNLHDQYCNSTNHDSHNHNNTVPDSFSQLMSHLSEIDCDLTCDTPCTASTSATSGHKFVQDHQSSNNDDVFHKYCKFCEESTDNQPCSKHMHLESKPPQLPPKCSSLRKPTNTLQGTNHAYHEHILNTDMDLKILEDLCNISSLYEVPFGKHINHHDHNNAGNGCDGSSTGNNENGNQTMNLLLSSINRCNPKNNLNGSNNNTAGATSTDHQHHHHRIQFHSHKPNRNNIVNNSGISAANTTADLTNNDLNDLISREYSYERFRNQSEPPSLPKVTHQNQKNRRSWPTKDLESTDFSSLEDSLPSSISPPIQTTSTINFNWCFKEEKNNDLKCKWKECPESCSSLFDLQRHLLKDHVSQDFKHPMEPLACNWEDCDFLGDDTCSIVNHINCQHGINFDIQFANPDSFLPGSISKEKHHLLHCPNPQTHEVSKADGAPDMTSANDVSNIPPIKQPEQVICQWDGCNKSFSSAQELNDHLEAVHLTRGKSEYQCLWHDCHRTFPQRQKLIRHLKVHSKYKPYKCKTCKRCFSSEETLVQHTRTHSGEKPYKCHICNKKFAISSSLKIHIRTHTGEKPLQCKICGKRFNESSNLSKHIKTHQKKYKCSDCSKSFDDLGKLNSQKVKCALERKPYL
Assay: PBM E-score (8-mer binding enrichment) (E-score (-0.5 to 0.5)); higher = stronger / more preferred TF binding
Conditions: protein concentration: 200 nM; construct: GST-full length
Outline: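 E-scores (a modified Wilcoxon-Mann-Whitney statistic) were assigned by the Universal PBM Analysis Suite to every ungapped eight-base word pooled with its reverse complement. The input came from universal all-10-mer Agilent arrays made double-stranded by primer extension and probed with GST-tagged yeast transcription factors at about 100-200 nM. Fluorescent anti-GST detected bound protein, and masliner normalised the scans.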

Sequence	PBM E-score
TCGCCACA	-0.04
CGAAGTCG	0.0486
GGGTAACC	0.46
CAGGGTAC	0.437
AGAACCGG	-0.0565
GCTTCAAC	0.00654
ACCCACCA	0.177
ACTAAATG	-0.036
ACGTTACG	0.0601
ACCCTACC	0.364
AAAGGGGA	-0.127
GGCTCAGA	-0.101
AATTCTTG	-0.0794
TATGGGGA	0.145
AATCAAAG	0.0185
CACCACCC	0.186
CAACCCTA	0.442
GACAACCA	0.252
GCCCTTAA	0.112
ATAGCAGG	0.0205
AATACCCC	0.237
CGGGATCC	-0.0153
CGGTGACG	0.0241
GGGGTAAA	0.269
GGCTAGCC	-0.248

Sequence	PBM E-score
ATTGCGGG	0.11
TCCAAGAA	-0.0864
TAACCTCA	0.418
AATAACAT	0.0801
CAACCCGA	0.355
CTCCATGC	-0.229
ACCTAGGT	0.26
GCTTTAAC	0.186
CCGGTTAA	0.261
TCTCTTCA	-0.139
GAGACAAA	-0.173
CCAGGGCG	-0.178
ATCTCACC	-0.0161
ACTGGCTA	-0.0583
GTTATTTA	0.325
AGGTCACG	0.406
CGTGGTAA	0.0908
AGTGTACC	0.0741
ATATGATA	0.348
CGGTGCTC	0.123
CAGGGGTC	0.321
TAAAGGTA	0.34
CATGTGCA	0.0255
GCCTCAAA	0.00889
ACCCAGGG	0.0854

Sequence	PBM E-score
ATACTCTC	-0.15
AGTACCAC	0.208
CGCCTACG	-0.23
AACGTTGC	-0.161
TCCATAAA	0.061
AGGCTGTC	-0.202
GAGTAACA	0.135
TAGCCAGA	-0.00683
CCGGTTAG	0.159
GTACCCGA	0.184
AATACCCA	0.158
GCTGTTAC	-0.104
ATACGGCA	0.0784
TCCTTAAA	0.15
AAAGGGGC	-0.00977
AACCTGTG	0.207
GGTCACAA	0.393
TGCCTTAA	-0.0666
AGTTATAA	0.193
ATAGGGTA	0.38
CCCATAAC	0.355
AGTAAAGG	0.132
CGTAACAA	0.201
CTTAGAGC	0.0313
CCCCCGGG	0.167

Sequence	PBM E-score
ACACCCCA	0.0819
CTGTAAAC	0.16
CGCTCTCC	-0.119
AGGTCAAG	0.277
GTGGATGA	0.014
CGTTACTA	0.0809
CCGGTTTC	0.0368
GACAAAGC	-0.143
TATAACAA	0.291
CTACCCGA	0.25
CCACCCAC	0.263
CCTGGGGA	-0.183
CGCCCTAA	-0.126
GCGGTACC	0.418
AGCAATGG	-0.133
GAGCGTGC	-0.173
AACTACCG	0.179
GGTTGTAC	0.336
ACCTCTAG	0.411
ACACAATC	0.00143
GCGGTCAC	0.313
GCAACCCA	0.294
ACCTCGAG	0.349
ACCCTACA	0.419
ATGGTTAG	0.316

Sequence	PBM E-score
AAGGTCAA	0.279
ATAAAGAT	0.00332
CTGTAACC	0.463
AACCACAG	0.233
ACCGCAAT	0.319
CGCTGCGC	-0.373
ATAACCCG	0.442
ACCATTAA	0.348
AAAACATA	0.0671
ACACCAGT	-0.0248
CCGGTACA	0.149
GGTCATAC	0.313
AGGGGCAG	-0.186
AACAACCC	0.408
GTTACAAC	0.291
CGTAACCA	0.441
CCGAAGCA	-0.176
ATCAACAT	0.00735
GCGGGTAC	0.256
CTTTAACA	0.123
ACGAAATG	0.0348
ACCTCGAT	0.245
CGGTAACG	0.0507
CGTGGTCA	0.195
AGGGTAGA	0.135

Sequence	PBM E-score
AACCTAAA	0.356
CCGTAACA	0.0988
AACCACCA	0.273
CACGGCTG	-0.212
ATGAATGG	0.203
AGATAGGG	-0.0822
AACCAAGT	0.271
ATCTGTCC	-0.318
ACCTGAAT	0.136
ATGAGCGC	-0.0149
CAAGTGTA	-0.0404
AAGACCAC	0.0451
GGTCATAA	0.379
CGGTACTA	0.0114
CGGTAACC	0.47
CATCAAGG	0.0235
CAGCTGGC	-0.0978
ACACTTCT	-0.0698
AATGGTTG	0.254
AAACCTAA	0.159
CCCTCGAG	0.159
CCTCGAGC	0.0178
ACCCTGGA	0.161
AGAGTACT	-0.144
AGGGGTAT	0.258

Sequence	PBM E-score
CCTCCCAG	-0.291
AGGGTCAA	0.416
CAATTCCG	-0.00437
GACCCCTC	0.138
CCAAAGGG	0.267
ATGGTTCC	0.21
TGTGAACA	-0.0338
AGAACCTG	0.0538
CGGGGTTC	0.168
AGTGGTTA	0.434
GCATAGAC	-0.117
GCGGTTAA	0.356
AAAGTGGA	-0.0378
AATGACCC	0.3
AACAGTCT	-0.14
GCCAACAA	0.192
CGCTGATA	-0.172
AGGGTAGC	0.313
GGCACAGA	-0.267
AGCAATGC	-0.0926
ACACTTAT	-0.101
AAAGGGGT	0.32

Source: the supplement of paper PMC3334620
